Compound activity (PubChem BioAssay)
The list is not random: actives were taken first. Their share in the collection is about 10%.
Sfp inh: qHTS Assay for Inhibitors of Bacillus subtilis Sfp phosphopantetheinyl transferase (PPTase) | Biochemical Sfp PPTase activity, qHTS | 4'-phosphopantetheinyl transferase ffp (Bacillus subtilis), Q9F4F7 | Potency, µM, without a hit: largest response in the series, negative = inhibition, usual class: inhibitors | 310,000 compounds, 3.5% hits;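 note: the enzyme is Sfp with the accession as filed and its product quenches rhodamine fluorescence; potency is the fitted concentration of half-maximal effect; 0% = enzyme reaction without inhibitor and -100% = no enzyme wells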
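After 15 min at room temperature with compound, 15 nM Sfp received 5 uM rhodamine-CoA plus 12.5 uM BHQ-2-ybbR (50 mM Hepes pH 7.6, 10 mM MgCl2). Rate came from the fluorescence difference over 30 min, ex 525/em 598 nm.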
PLK1 PBD inh: qHTS for Inhibitors of PLK1-PDB (polo-like kinase 1 - polo-box domain): Primary Screen; Serine/threonine-protein kinase PLK1 (Homo sapiens), P53350; Plk1 PBD binding of FITC phosphopeptide, fluorescence polarization; Potency, µM, without a hit: max response, negative = inhibition, most hits filed as inhibitors; 360,000 compounds, 2.8% hits; AID 720504, 2013; note: potency is the fitted concentration of half-maximal effect; series mostly up to about 57 µM; nearly all actives have a fitted effect of over 65% in size
G9a inh: qHTS Assay for Inhibitors of Histone Lysine Methyltransferase G9a | Histone-lysine N-methyltransferase EHMT2 (Homo sapiens), Q96KQ7 | G9a H3K9 monomethylation, AlphaScreen, 2 h | Potency, µM (titrated, usually from 102 µM), for the others: top-dose activity, negative = inhibition, hits mostly inhibitors | 350,000 compounds, 8.8% hits | AID 504332, 2011; note: potency is the fitted concentration of half-maximal effect; nearly all actives have a fitted effect of over 75% in size
Target sequence (Q96KQ7 913-1193 limits assumed): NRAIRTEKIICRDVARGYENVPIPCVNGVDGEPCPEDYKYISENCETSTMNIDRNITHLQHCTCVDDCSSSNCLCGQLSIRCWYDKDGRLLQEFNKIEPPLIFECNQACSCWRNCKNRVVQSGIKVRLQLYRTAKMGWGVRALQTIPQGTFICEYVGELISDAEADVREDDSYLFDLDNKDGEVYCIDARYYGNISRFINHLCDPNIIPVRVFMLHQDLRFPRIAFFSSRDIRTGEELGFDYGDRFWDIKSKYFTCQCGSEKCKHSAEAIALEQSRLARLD
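G9a (20 nM) preincubated 15 min RT with compounds, then 500 nM biotinylated H3K9 peptide and 20 uM SAM added; 2 h RT reaction. Monomethyl-H3K9 product detected by AlphaScreen with anti-H3K9me1 antibody, streptavidin donor and anti-rabbit IgG acceptor beads.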
CCT modulator: High-Throughput Screening for Modulators of Cytosolic Chaperonin Activity; 360,000 compounds, 0.3% hits; AID 651819, 2012; activity change, % (concentration not given with the values), hits read low; purified chaperonin ATPase assay, HTRF ADP detection, 30 min; in the data active = activity change below about -30%
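We incubate TRiC, 40 or 20 nM final, with library compounds at 76 uM and 10 uM ATP for 30 min at 37 °C. ADP formed is detected with Transcreener HTRF reagents after 30 min at room temperature.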
Mm-Cpn inhibitor: Inhibitors of TCP-1 ring complex (TRiC) of Methanococcus maripaludis (MmCpn): qHTS; Potency, µM (titrated, usually from 76.9 µM), for inactives: at the top dose activity, negative = inhibition, hits mostly inhibitors; Chaperonin Mm-Cpn (Methanococcus maripaludis); 330,000 compounds, 0.031% hits; purified Mm-Cpn ATPase, ADP Transcreener TR-FRET; note: potency is the fitted concentration of half-maximal effect; nearly all actives have a fitted effect of over 80% in size
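Reaction buffer contained 30 mM Tris pH 7.4, 100 mM KCl, 5 mM MgCl2 and 1 mM DTT. Mm-CPN (25 nM final) hydrolysed 10 uM ATP over 30 min at 37°C; ADP was read by HTRF.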
VDR inh: Inhibitors of the vitamin D receptor (VDR): qHTS | 400,000 compounds, 0.93% hits | Potency, µM, for the others: max response, negative = inhibition, actives largely listed as inhibitors | AID 504847, 2011 | Vitamin D3 receptor (Homo sapiens), P11473 | VDR-SRC2-3 peptide fluorescence polarization, 2 h; note: potency is the fitted concentration of half-maximal effect
Target sequence (P11473 whole entry, looked up): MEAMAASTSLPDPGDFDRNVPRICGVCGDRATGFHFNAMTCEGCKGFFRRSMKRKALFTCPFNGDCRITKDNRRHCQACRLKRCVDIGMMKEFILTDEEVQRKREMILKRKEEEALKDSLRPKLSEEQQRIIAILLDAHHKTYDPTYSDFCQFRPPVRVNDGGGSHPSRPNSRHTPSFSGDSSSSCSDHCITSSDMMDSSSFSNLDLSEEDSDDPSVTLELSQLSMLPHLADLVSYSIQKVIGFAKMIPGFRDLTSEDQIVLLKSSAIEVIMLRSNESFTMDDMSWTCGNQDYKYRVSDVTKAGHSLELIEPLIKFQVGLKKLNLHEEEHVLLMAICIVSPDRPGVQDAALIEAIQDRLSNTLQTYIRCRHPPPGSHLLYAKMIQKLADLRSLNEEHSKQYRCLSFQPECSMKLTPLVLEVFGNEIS
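Two reagent solutions held at 4 deg C in the dark were dispensed, compounds pinned at 23 nl, and the mixture incubated 2 h at room temperature. Read-out: fluorescence polarization of VDR–SRC2-3 peptide binding.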
Numbers without * were called inactive; ? = inconclusive; . = no result shown; ! = a repeat was not active; [ ] = dose if it differs, or a comment. Unless noted, calls come from the whole dose curve; as a rule, active = well fitted curve in the direction sought with a large enough effect; inconclusive = small, poorly fitted or top-dose-only effect, or another doubt; inactive = no such curve, though single readings can be large; an effect the other way counts as inactive or inconclusive. Unless noted, % is set by controls: 0 for no effect and ±100 for the full control effect.

SMILES	Sfp inh	PLK1 PBD inh	G9a inh	CCT modulator	Mm-Cpn inhibitor	VDR inh
COc1cc(/C=C/c2[nH]c(=O)[nH]c(=O)c2[N+](=O)[O-])cc([N+](=O)[O-])c1O	-6%	-10%	45µM*	-2	-10%	-9%
CCC(=O)N1CCc2cc(Br)cc(S(=O)(=O)CCC(=O)Nc3cccc(Cl)c3)c21	.	.	-30%[59 µM]	.	.	-22%
CCC1CN(C(=O)N2CCC(C(=O)NCc3cccc(C)c3)CC2)c2ccccc2O1 (stereo unspecified)	.	.	-4%[59 µM]	.	.	-3%
N#CCSCC(=O)Nc1ccc(Br)cc1	12%	-10%	11%[2.33 µM]	-1	1%	-15%
COc1ccccc1NC(=O)CN1CCCCCC1	14%	-5%	17%	1	2%	-11%
O=C1CC(=O)Nc2cc(S(=O)(=O)N3CCN(c4ccc([N+](=O)[O-])cc4)CC3)ccc2N1	5%	2%	13µM*	0	3%	-7%
Cc1cc2oc(C(=O)N(Cc3ccc(N(C)C)cc3)CC3CCCO3)c(C)c2cc1C (stereo unspecified)	?	5%	14µM*	0	-2%	-4%
Cc1cccc(C(=O)N2CCC(N3CCN(Cc4ccc(F)cc4)C(=O)C3=O)CC2)c1	.	.	0%[59 µM]	.	.	7%
CC(=O)NC(CC(=O)Nc1ccc(S(=O)(=O)N2CCCC2)cc1)c1ccccc1 (stereo unspecified)	7%	-16%	28µM*	2	0%	12%
CC(=O)OCC(=O)[C@@]1(O)CCC2C3CC[C@H]4CC(O)CC[C@@]4(C)C3C(=O)C[C@]21C (stereo partly specified)	6%	.	.	.	.	4%
COc1ccc(CC2SC(=Nc3ccc(F)cc3)NC2=O)cc1 (stereo unspecified)	3%	-6%	56µM*	3	0%	-22%
CC(=Cc1ccccc1)C=C1SC(=S)N(CCCC(=O)Nc2ccc(C(=O)O)c(O)c2)C1=O	.	?	.	1	.	.
O=C(N/C(=C/c1ccco1)C(=O)N1CCc2ccccc21)c1ccco1	40µM*	-10%	-135%[59 µM]	-1	0%	-9%
Cc1ccc(NC(=O)CN2C(=O)COc3ccc(S(=O)(=O)NC4CCCC4)cc32)c(Cl)c1	.	.	-2%[59 µM]	.	.	12%
CC1(C(=O)NNC(=O)c2ccc(=O)oc2)CC1Br (stereo unspecified)	19%	?	50µM*	0	1%	-14%
O=c1c(O)cccc2cc(O)c(O)c(O)c12	6.3µM*!	8.4µM*	0.56µM*	-2	-6%	20µM*!
Cc1nn(CCC(=O)Nc2cc(F)ccc2F)c(=O)c2nn(-c3ccccc3)c(C)c12	.	.	-9%[59 µM]	.	.	11%
CCCCOc1ccc(CNC(=O)c2cnc3sc(N4CCCC4)nn3c2=O)cc1	.	.	13%[59 µM]	.	.	2%
COC(=O)CCCCCCCCC(O)CN(C)C (stereo unspecified)	10%	27µM*	?	0	0%	?
CCOc1ccc(N2C(=O)CC(Cc3cc(C)cc(C)c3)C2=O)cc1 (stereo unspecified)	-13%	-9%	.	-6	-1%	1%
NC(=O)c1c(NC(=O)c2ccc(S(=O)(=O)N3CCOCC3)cc2)sc2c1CCCCC2	?	-13%	?	-1	-1%	-13%
COc1cc(/C=N/Nc2ccc(F)cc2F)cc(OC)c1O	-39%	27µM*	1.6µM*	-7	1%	-23%
COC(=O)c1c(NC(=O)Cc2coc3cc(C)ccc23)sc2c1CCCC2	.	.	6%[59 µM]	.	.	6%
NC(=O)c1c(NC(=O)C2c3ccccc3Oc3ccccc32)sc2c1CCCCC2	35µM*	?	7%[59 µM]	-4	-2%	-28%
C=CCN(C(=O)CCC(=O)O)C1CC(=O)N(c2ccc(OCCC)cc2)C1=O (stereo unspecified)	-3%	24µM*	-25%[59 µM]	-2	-2%	-21%
SMILES	Sfp inh	PLK1 PBD inh	G9a inh	CCT modulator	Mm-Cpn inhibitor	VDR inh
O=C1SC(SCc2ccccc2Cl)=N/C1=C\c1ccc(C(=O)O)cc1	-49%	17µM*	40µM*	-3	-5%	?
Cc1ccc(C(=O)N/N=C/c2cccc(OC(=O)/C=C/c3ccco3)c2)cn1	32µM*	27µM*	45µM*	-4	1%	-12%
COc1cc(/C=N/N(C)c2ccccc2)ccc1O	-9%	-10%	14µM*	-1	-1%	-18%
COc1ccc(C(=O)N2CCN(c3nc(C4CC4)nc4sc(C)c(C)c34)CC2)cc1	?	-15%	40µM*	-9	-7%	2%
Cc1c(C)n(Cc2ccccc2)c2ccc(C(=O)N3CCN(c4ccccc4F)CC3)cc12	.	.	?	.	.	8%
CCC(CC)C(=O)c1c[nH]c(C(=O)NCc2ccccn2)c1	12%	1%	-3%	4	2%	18%
O=C(NCc1ccccn1)c1ccc(Cl)c(S(=O)(=O)Nc2ccccc2C(=O)NCc2ccccn2)c1	-15%	-11%	50µM*	2	2%	-6%
COc1ccccc1N1C(=O)CC(Sc2ncccc2C(=O)O)C1=O (stereo unspecified)	18%	-8%	?	-1	1%	5%
O=S1(=O)C2CC3CCC2(CN1Cc1cccc(F)c1)O3 (stereo unspecified)	16%	.	.	.	.	0%
CC(C)(C)C(=O)Nc1nc(=S)ss1	22µM*	?	?	-3	1%	?
CCCC(=O)Nc1ccc(NC(=O)CCc2ccccc2)cn1	10%	3µM*	-7%[59 µM]	-3	-1%	-17%
CC(=O)Nc1ccc(S(=O)(=O)NNC(=O)COc2ccc(C(C)(C)C)cc2)cc1	0%	27µM*	?	0	-3%	-8%
CC(C)c1nnc(NC(=O)CCC(=O)N2CCN(c3ccc(Cl)cc3)CC2)s1	-4%	-8%	.	-2	-1%	-3%
Cc1nc(S(=O)(=O)N2CCOCC2)c(C#N)c(C)c1Cl	8%	?	81%[59 µM]	2	0%	-8%
O=C(Oc1ccc(Cl)c2cccnc12)C12CC3CC(CC(C3)C1)C2	?	0%	8%[59 µM]	0	1%	10%
CCc1c(C)nc(N2CCN(c3ccc(Cl)cc3)CC2)[nH]c1=O	14%	24µM*	-9%	-1	-2%	?
CSc1nc2cc(Cl)ccc2s1	7%	-12%	41%	-1	0%	10%
CCOc1ccccc1-n1nnc(-c2nc(-c3ccccc3C)no2)c1C	.	.	5%[59 µM]	.	.	9%
